Results published in PubChem BioAssay (Tox21).
A number with no mark means an inactive call. Calls of active or inactive are those of the source. The call rests on the fitted dose curve; in most records, active means well fitted activation curve with a large enough effect in the repeat runs; inconclusive means weak or mixed curves; inactive means flat fitted curve, though single readings scatter.

biological target: KiSS-1 receptor (Homo sapiens) (UniProt Q969F8); experiment: Human kisspeptin (KISS1R) small molecule agonists, calcium flux assay in KISS1R-HEK293 cells (AID 1920064); conditions: KISS1R-HEK293, calcium flux fluorescence, agonist; series mostly up to 76.8 µM; activation: at the top concentration
Sequence (Q969F8 whole entry, looked up): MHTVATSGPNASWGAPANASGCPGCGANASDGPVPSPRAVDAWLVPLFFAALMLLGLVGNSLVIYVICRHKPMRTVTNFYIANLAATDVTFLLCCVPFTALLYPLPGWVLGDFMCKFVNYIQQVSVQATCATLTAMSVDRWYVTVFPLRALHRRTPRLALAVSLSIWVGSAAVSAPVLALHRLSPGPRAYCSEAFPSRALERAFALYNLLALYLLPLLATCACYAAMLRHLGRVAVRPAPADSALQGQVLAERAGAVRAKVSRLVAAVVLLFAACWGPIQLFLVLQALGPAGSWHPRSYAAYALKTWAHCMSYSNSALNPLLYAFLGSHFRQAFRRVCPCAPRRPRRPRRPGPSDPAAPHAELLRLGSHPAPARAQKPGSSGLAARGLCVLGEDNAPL
From the text: National Center for Advancing Translational Sciences [NCATS]
Division of Preclinical Innovation [DPI]
U.S. Environmental Protection Agency [EPA]
National Institutes of Environmental Health Sciences [NIEHS]
National Toxicology Program [NTP]
U.S. Food and Drug Administration [FDA]
Kisspeptin and its receptor KISS1R play key roles in mammalian reproduction due to their involvement in the onset of puberty and control of the hypothalamic-pituitary-gonadal axis such as regulates GnRH release from the hypothalamus. The kisspeptin/KISS1R system also plays a direct role in peripheral organs (including the ovary, testis, uterus, and placenta) and is implicated in reproductive diseases such as miscarriage and polycystic ovary syndrome (PCOS). Abnormal KISS1R activity is associated with abnormal puberty, infertility, endometriosis, and hormone-dependent tumors. The KISS1 receptor (KISS1R, also called GPR54), a G-protein-coupled receptor (GPCR), acts (through phospholipase C) to increase intracellular inositol trisphosphate and then release intracellular calcium stores. Cell-based KISS1R-HEK293 assay is using HEK293 cells that have been genetically engineered to express the human KISS1R, which activity can be measured by calcium signaling. A compound/drug can activate (agonist) KISS1R that can be monitored by levels of intracellular calcium.
KISS1R-HEK293 cells developed by Codex Corp contain human KISS1R gene, which was stably integrated into HEK 293 cells. The compound activation can be detected by fluorescence intensity via calcium flux assay. This cell line has been used to screen the Tox21 10K compound library to identify agonists of KISS1R.
KISS1R-Hek293 cells were dispensed at 1500 cells/4uL/well in 1536-well black wall/clear bottom plates using a multidrop dispenser. After the assay plates were incubated at a 37 C/5% CO2 incubator for 18 hours, 4 microL of Calcium Dye Solution was added to each well. The plates were incubated at 37 C for 1 hour. And then 23 nL of compounds dissolved in DMSO, positive controls, or DMSO only was transferred to the assay plate by a pin tool station. The fluorescence intensity in the plates was measured using FDSS 7000EX kinetic plate reader with a filter set of Ex/Em=480/540 for 3 min at 1 sec intervals. Each test compound was measured at 15 concentrations and in triplicates.
On the % scale 0 is the no-effect control and ±100 the full control effect.

| Compound | activation | Potency |
| --- | --- | --- |
| Cc1cccc(OP(=O)(Oc2cccc(C)c2)Oc2cccc(C)c2)c1 | -0.913% | – |
| CC(C)[N+](=O)[O-] | 1.2% | – |
| O=C(OC1CCCCC1)c1ccccc1C(=O)OC1CCCCC1 | 4.35% | – |
| O=C(Nc1ccc2[nH]ccc2c1)c1cc2cc(F)ccc2n1Cc1cccc(F)c1 | -0.749% | – |
| CCCCS(=O)(=O)Cl | -2.91% | – |
| [Cl][Sb]([Cl])[Cl] | 5.81% | – |
| CCC(C)Nc1c([N+](=O)[O-])cc(C(C)(C)C)cc1[N+](=O)[O-] (stereo not given) | 3.64% | – |
| CN/C(=N\[N+](=O)[O-])NCC1CCOC1 (stereo not given) | 0.238% | – |
| Cc1ccccc1OP(=O)(Oc1ccccc1C)Oc1ccccc1C | 0.973% | – |
| Cc1nc(N)nc(N)n1 | -0.274% | – |
| CSc1ccc(C(=O)C(C)(C)N2CCOCC2)cc1 | -2.11% | – |
| O=C(Nc1ccccc1)N(Cc1ccc(Cl)cc1)C1CCCC1 | 1.69% | – |
| CC(C)C1CCC(Cc2ccc(Cl)cc2)C1(O)Cn1cncn1 (stereo not given) | 16.2% | – |
| BrCC(Br)C1CCC(Br)C(Br)C1 (stereo not given) | 0.845% | – |
| CCCN(CCC)c1c([N+](=O)[O-])cc(C(F)(F)F)cc1[N+](=O)[O-] | – | inactive |
| COC1=CC(=O)O[C@@H](CCc2ccccc2)C1 | -0.168% | – |
| COc1ccc([N+](=O)[O-])cc1O | -1.2% [at 35.3 µM] | – |
| Cc1ccccc1C(=O)Nc1cccc(OC(C)C)c1 | -2% | – |
| O=C1CN=C(c2ccccc2)c2cc(Cl)ccc2N1CC1CC1 | -0.946% | – |
| CCOP(=S)(OCC)SCSc1ccc(Cl)cc1 | 0.247% | – |

| Compound | activation | Potency |
| --- | --- | --- |
| O=[N+]([O-])c1cccc(CCl)c1 | -2.66% | – |
| ClSC(Cl)(Cl)Cl | -2.87% | – |
| CC(=O)NC1CCSC1=O (stereo not given) | 1.16% [at 35.3 µM] | – |
| CCCCCCCCCCCCCN1CC(C)OC(C)C1 (stereo not given) | 0.29% | – |
| CCc1cc(OC)c(C[C@H](C)N)cc1OC | 0.165% | – |
| C#CC(C)(C)O | 0.801% | – |
| N#CNC#N | 0.645% | – |
| CCCCN(CCCC)C(=S)[S-].CCCCN(CCCC)C(=S)[S-].[Ni+2] | 1.83% [at 35.3 µM] | – |
| OCCBr | 3.41% | – |
| CC[C@H](C)[C@H]1O[C@]2(C=C[C@@H]1C)C[C@@H]1C[C@@H](C/C=C(\C)[C@@H](O[C@H]3C[C@H](OC)[C@@H](O[C@H]4C[C@H](OC)[C@@H](NC)[C@H](C)O4)[C@H](C)O3)[C@@H](C)/C=C/C=C3\CO[C@@H]4[C@H](O)C(C)=C[C@@H](C(=O)O1)[C@]34O)O2 | 14.3% | – |
| CC(CC(C(N)=O)(c1ccccc1)c1ccccc1)N(C)C (stereo not given) | 11.6% [at 35.3 µM] | – |
| COC(=O)c1cc(Oc2ccc(Cl)cc2Cl)ccc1[N+](=O)[O-] | -1.96% | – |
| CC(C)CC#N | 0.917% | – |
| CCC(OC(C)=O)C(CC(C)NC)(c1ccccc1)c1ccccc1 (stereo not given) | 13.7% | – |
| Nc1c(Br)cc(Br)c2c1C(=O)c1ccccc1C2=O | 7.67% [at 15.8 µM] | – |
| CC(C)CC(N(C)C)C1(c2ccc(Cl)cc2)CCC1 (stereo not given) | -0.108% [at 35.3 µM] | – |
| CSC(=O)c1c(C(F)F)nc(C(F)(F)F)c(C(=O)SC)c1CC(C)C | -1.23% | – |
| Nc1c(Cl)c(Cl)c(Cl)c(Cl)c1Cl | -3.89% | – |
| FC(Cl)(Cl)C(F)(Cl)Cl | 0.826% | – |
| CNC(=O)/C=C(\C)OP(=O)(OC)OC | -1.45% | – |
